Screening results (PubChem)
Only some compounds are listed: those with a hit (about 19% of all), similar ones and a draw of the others.
ELG1 repair inh: blocks ELG1-dependent DNA repair in HEK293T cells | HEK293T ELG1-luciferase reporter, luminescence, 16 h; DNA damage induced by 5-fluorouridine | 330,000 compounds, 2.3% hits | Potency, µM (highest dose often 46.1 µM), inactives show at the highest dose activity change, negative = inhibition, usual class: inhibitors; further: potency means the concentration at half of the fitted maximal effect; nearly all actives have a fitted effect of over 55% in size
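DMSO vehicle served as the neutral condition. Each well held 2,000 cells given 5-fluorouridine plus compound; after 16 hr at 37 °C/5% CO2, ONE-Glo was added and luciferase measured 30 min later.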
DT40 TDP1 no CPT: qHTS for Inhibitors of human tyrosyl-DNA phosphodiesterase 1 (TDP1): qHTS in cells in absence of CPT; 420,000 compounds, 15% hits; AID 686978, 2013; Potency, µM (doses to about 46.2 µM), without a hit: at the highest dose activity change, negative = growth inhibition, usual class: inhibitors; DT40 Tdp1-/- hTDP1 cells, no CPT, ATP luminescence, 48 h; further: potency means the concentration at half of the fitted maximal effect; nearly all actives have a fitted effect of over 55% in size
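Chicken DT40 Tdp1-/- cells complemented with human TDP1, screened without camptothecin (DMSO vehicle only), 400 cells/well. Compounds pin-transferred, cells incubated at 37 °C for at least 48 hr. Growth read as ATP-dependent luminescence (CellTiter-Glo, 30 min at RT).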
Giardia kill: kills Giardia lamblia; Giardia lamblia trophozoite viability; activity change, % at 7.66 µM, hits read low; 340,000 compounds, 0.15% hits; AID 540267; in the data active means activity change below about -80%; inconclusive means between about -30% and that limit;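 further: parasites exposed to compound for two days anaerobically before the ATP read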
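Luminescence from cellular ATP indicates surviving trophozoites (100 cells/well) following 48 hrs anaerobic compound treatment at 37 deg C; signal develops 15-30 min at room temperature.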
IL1B secr inh: inhibitors of inflammasome signaling (IL-1 beta secretion); 360,000 compounds, 4.7% hits; THP-1 LPS/ATP IL-1B secretion, AlphaLISA, 16 h; active compounds read low; activity change, % at 57.5 µM; AID 743279; in the data active means activity change below about -50%; inconclusive means mostly about -30% to -49%
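THP-1 cells pretreated 1 hr with compounds (up to 57.5 uM final), then stimulated with LPS (250 ng/mL final) plus ATP (1.25 mM final); secreted IL-1B measured by AlphaLISA after 16 hr, decreased signal indicating inhibition.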
TDP1 block: TDP1 (human) enzyme inhibition | Q9NUW8 | recombinant TDP1, AlphaScreen DNA substrate cleavage | Potency, µM (doses to about 130 µM), inactives show top-dose activity change, negative = inhibition, usual class: inhibitors | 350,000 compounds, 0.28% hits; further: potency means the concentration at half of the fitted maximal effect; nearly all actives have a fitted effect of over 40% in size
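Compounds were preincubated with Tdp1 (1 nM final) for 15 min at room temperature before substrate (15 nM final) started a 5 min reaction; beads (10 ug/ml final) were then added for 10 min before AlphaScreen detection.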
DT40 TDP1 CPT: DT40-hTDP1 cell growth loss with CPT; chicken DT40 Tdp1-/-;hTDP1 cells + 20 nM CPT, ATP luminescence, 48 h; 420,000 compounds, 12% hits; Potency, µM (series often up to 46.2 µM), for the others: at the highest dose activity change, negative = growth inhibition, hits mostly inhibitors; further: potency means the concentration at half of the fitted maximal effect; nearly all actives have a fitted effect of over 55% in size
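Chicken DT40 Tdp1-/- cells stably complemented with human TDP1 were seeded at 400 cells/well in medium containing 20 nM camptothecin, exposed to pin-transferred compounds, and grown at 37 °C for at least 48 hr. Viability was read as ATP luminescence.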
* = called active by the depositor; [ ] = remark or other dose. Unless noted, the call rests on the fitted dose curve; in most records, active means well fitted curve in the direction sought with a large enough effect; inconclusive means small, poorly fitted or top-dose-only effect, or another doubt; inactive means no such curve, though single readings can be large; an effect the other way counts as inactive or inconclusive. On the % scale 0 is the no-effect control and ±100 the full control effect.

How did COc1cccc(CNC(=O)CCn2cnc3ccccc3c2=O)c1 do in these assays?
DT40 TDP1 no CPT: -8%; TDP1 block: -9%; DT40 TDP1 CPT: -7%

What do the screens show for `O=C1c2ccccc2C(Nc2ccccc2)N1Cc1ccc2c(c1)OCO2` (stereo not given)?
ELG1 repair inh: inconclusive; DT40 TDP1 no CPT: -13%; Giardia kill: 4; IL1B secr inh: inconclusive; DT40 TDP1 CPT: -1%

What do the screens show for `CC(=O)Nc1ccc(S(=O)(=O)N2CCN(c3ccc([N+](=O)[O-])cc3)CC2)cc1`?
ELG1 repair inh: inconclusive; DT40 TDP1 no CPT: 21µM*; Giardia kill: -1; IL1B secr inh: 7; DT40 TDP1 CPT: 23µM*

How did Cc1ccc(CCNc2nc3ccccc3c3nc(-c4ccccc4)nn23)cc1 do in these assays?
DT40 TDP1 no CPT: inconclusive; TDP1 block: -1%; DT40 TDP1 CPT: inconclusive

How did CCOC(=O)C1CCCCN1C(=O)CCc1c(C)nc2cc(-c3ccccc3)nn2c1C (stereo not given) do in these assays?
ELG1 repair inh: inconclusive; DT40 TDP1 no CPT: 4.1µM*; Giardia kill: 10; IL1B secr inh: 38; TDP1 block: 3%; DT40 TDP1 CPT: 3.7µM*

What do the screens show for `CC(C)NC(=O)CCCN1C(=O)c2ccccc2Sc2ncccc21`?
ELG1 repair inh: 20%; DT40 TDP1 no CPT: 6%; Giardia kill: 9; IL1B secr inh: -6; DT40 TDP1 CPT: -6%

How did COc1ccccc1NC(=O)Cc1noc(CSc2nnc(C)n2C)n1 do in these assays?
ELG1 repair inh: -3%; DT40 TDP1 no CPT: 15%; Giardia kill: -15; IL1B secr inh: -11; TDP1 block: -8%; DT40 TDP1 CPT: 6%

What do the screens show for `Cc1ccccc1NC(=O)CCn1nc(-c2ccc(Cl)cc2)c2ccccc2c1=O`?
DT40 TDP1 no CPT: -28%; TDP1 block: -3%; DT40 TDP1 CPT: inconclusive

How did O=C(c1cc(-c2ccc(Cl)cc2)n[nH]1)N1CCc2ccccc2C1 do in these assays?
ELG1 repair inh: 0%; DT40 TDP1 no CPT: -2%; Giardia kill: -11; IL1B secr inh: -17; TDP1 block: 2%; DT40 TDP1 CPT: -15%

How did C[C@H](CO)N1C[C@H](C)[C@@H](CN(C)S(C)(=O)=O)Oc2c(NC(=O)Nc3ccccc3)cccc2C1=O do in these assays?
ELG1 repair inh: 5%; DT40 TDP1 no CPT: inconclusive; Giardia kill: 2; IL1B secr inh: -4; TDP1 block: 3%; DT40 TDP1 CPT: -6%

What do the screens show for `CC(=O)Nc1ccc(NC(=O)CS(=O)(=O)c2cn(CC(=O)N3CCC(C)CC3)c3ccccc23)cc1`?
DT40 TDP1 no CPT: -4%; Giardia kill: -17; IL1B secr inh: 8; DT40 TDP1 CPT: -25%

How did CC(C)OCCCNC(=O)CCCn1c(SCC(=O)c2ccc(F)cc2)nc2c(sc3ccccc32)c1=O do in these assays?
DT40 TDP1 no CPT: -2%; TDP1 block: 7%; DT40 TDP1 CPT: -7%

What do the screens show for `CC(=O)N1N=C(c2cccc(O)c2)CC1c1cccs1` (stereo not given)?
ELG1 repair inh: -23%; DT40 TDP1 no CPT: inconclusive; Giardia kill: 6; IL1B secr inh: -12; DT40 TDP1 CPT: 15µM*

How did COc1ccc(C2c3ccc4ccccc4c3Oc3ncn(CCCO)c(=N)c32)cc1OC (stereo not given) do in these assays?
ELG1 repair inh: -1%; DT40 TDP1 no CPT: 21µM*; Giardia kill: -17; IL1B secr inh: -55*; TDP1 block: 5%; DT40 TDP1 CPT: inconclusive

How did NS(=O)(=O)c1ccc(NC(=S)N2CCN(Cc3ccc(Cl)c(Cl)c3)CC2)cc1 do in these assays?
ELG1 repair inh: inconclusive; DT40 TDP1 no CPT: inconclusive; Giardia kill: 2; IL1B secr inh: -72*; TDP1 block: 0%; DT40 TDP1 CPT: inconclusive

What do the screens show for `COc1ccc(S(=O)(=O)NCc2ccccn2)cc1NC(=O)c1ccccc1F`?
ELG1 repair inh: inconclusive; DT40 TDP1 no CPT: 2.6µM*; Giardia kill: -14; IL1B secr inh: 33; TDP1 block: 6%; DT40 TDP1 CPT: 2.3µM*
